# Compounds with a hit are over-represented: about 21% of the library has one in this group of screens.
# Pf growth 96h: Primary qHTS for delayed death inhibitors of the malarial parasite plastid, 96 hour incubation | Potency, µM (doses to about 28.7 µM), for the others: at the top dose activity change, negative = inhibition, hits mostly inhibitors | AID 504834, 2011 | 320,000 tested, 6.9% active | P. falciparum luciferase reporter growth, 96 h; note: potency is the fitted concentration of half-maximal effect; % is set by controls: 0 for no effect and ±100 for the full control effect
#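 Luminescence readout: decreased luciferase signal marks inhibited growth of reporter-expressing P. falciparum in infected red cells (2% hematocrit, 0.05% parasitemia final), exposed to compound two generations (96 h, 37 C, 5% CO2).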
# Cycloheximide cs: Cycloheximide Counterscreen for Small Molecule Inhibitors of Shiga Toxin. cell reporter, cycloheximide protein synthesis inhibition counterscreen. max response, %. 300,000 tested, 12% active. AID 2314, 2010; in the data active = max response mostly above about 13%, no sharp cut-off; inactive = mostly below about 14%; note: read at 38.3 µM for the half of the compounds with a filed dose; 0% is about no effect
# Pf growth 48h: Primary qHTS for delayed death inhibitors of the malarial parasite plastid, 48 hour incubation; P. falciparum luciferase growth in erythrocytes, 48 h; Potency, µM (titrated, usually from 28.7 µM), for inactives: at the highest dose activity change, negative = inhibition, most hits filed as inhibitors; 310,000 tested, 5.9% active; AID 504832, 2011; note: potency is the fitted concentration of half-maximal effect; % is set by controls: 0 for no effect and ±100 for the full control effect
#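 First compound was added to culture medium, then infected red cells at 0.1% parasitemia and 2% hematocrit (final). After incubation at 37 C under 5% CO2, luciferase detection reagent was dispensed and light output recorded.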
# NS1 function inh: qHTS Assay for Inhibitors of Influenza NS1 Protein Function; Potency, µM (top dose mostly 46.1 µM), for the others: at the highest dose activity, positive = more growth; 270,000 tested, 0.4% active; AID 2326, 2010; calls by dose curve; note: potency is the fitted concentration of half-maximal effect; actives are rising curves; nearly all actives have a fitted effect of over 50% in size
#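 Read-out: OD600 growth recovery of NS1-expressing budding yeast. Cells grown overnight at 30C in -URA glucose medium, washed, resuspended and diluted 1:100 in 2% galactose assay medium, pH 6.0. Same strain lacking NS1 served as positive control.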
# Shiga inhibitor: A qHTS for Small Molecule Inhibitors of Shiga Toxin; Vero cells, Shiga toxin protein synthesis inhibition reporter; inhibition, % at 38.7 µM; 290,000 tested, 9.2% active; AID 2315, 2010; in the data active = inhibition mostly above about 28%, no sharp cut-off; inactive = mostly below about 43%; note: 0% is about no effect
# Giardia FBPA inh: qHTS Assay for Inhibitors of Fructose-1,6-bisphosphate Aldolase from Giardia Lamblia | A8B2U2 | purified Giardia FBPA | Potency, µM (highest dose often 59.6 µM), without a hit: top-dose activity, negative = inhibition, most hits filed as inhibitors | 290,000 tested, 0.71% active | AID 2451, 2010; note: potency is the fitted concentration of half-maximal effect; % is set by controls: 0 for no effect and ±100 for the full control effect; nearly all actives have a fitted effect of over 55% in size
# Target sequence (A8B2U2 whole entry, looked up): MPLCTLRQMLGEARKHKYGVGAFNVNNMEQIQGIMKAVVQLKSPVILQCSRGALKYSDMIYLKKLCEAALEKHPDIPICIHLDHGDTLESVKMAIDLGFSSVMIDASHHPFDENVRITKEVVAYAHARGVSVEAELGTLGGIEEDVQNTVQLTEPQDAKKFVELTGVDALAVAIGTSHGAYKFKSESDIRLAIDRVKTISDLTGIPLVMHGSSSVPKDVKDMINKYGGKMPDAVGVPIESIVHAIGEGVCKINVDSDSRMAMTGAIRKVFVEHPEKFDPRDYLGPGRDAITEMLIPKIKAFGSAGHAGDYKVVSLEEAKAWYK
#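 Giardia FBPA (40 nM reagent) was preincubated 10 min at RT with compound (up to 57.5 uM final), then substrate plus GAPDH/TPI/NAD/arsenate coupling system with diaphorase/resazurin was added; resorufin fluorescence (525/598 nm) was read after 20 min.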
# Active calls of the source: *; i = inactive; ? = inconclusive; / = not tested or not shown; [ ] = dose if it differs, or a comment. Unless noted, calls come from the whole dose curve; as a rule, active = well fitted curve in the direction sought with a large enough effect; inconclusive = small, poorly fitted or top-dose-only effect, or another doubt; inactive = no such curve, though single readings can be large; an effect the other way counts as inactive or inconclusive.
SMILES,Pf growth 96h,Cycloheximide cs,Pf growth 48h,NS1 function inh,Shiga inhibitor,Giardia FBPA inh
CCOC(=O)N1CCN(C(=O)c2ccc3c(c2)sc2nc(-c4ccc(OC)cc4)cn23)CC1,-4%,25*,?,13%,51,0%
Cc1ccc(NC(=O)C2CCN(C(=O)NCc3ccccc3)CC2)cc1C,75%,-2,3%,3%,-4,13%
CCCCn1c(N)c(N(CC(C)C)C(=O)c2ccc(-c3ccc(C(C)=O)cc3)o2)c(=O)[nH]c1=O,-18%,/,-5%,/,/,/
CCC(C)N1CCC2(CC1)N=c1c(c3c4c5c(C)c(O)c3c(O)c1=NC(=O)C(C)=CC=C[C@H](C)[C@H](O)[C@@H](C)[C@@H](O)[C@@H](C)[C@H](OC(C)=O)[C@H](C)[C@@H](OC)C=CO[C@@](C)(O5)C4=O)N2 (stereo partly drawn),?,/,9.3µM*,/,/,/
CCN(CC)c1c([N+](=O)[O-])c(=O)sc2ccccc12,15%,-6,-50%,-7%,-3,10%
COc1ccc(C(=O)NNC2=C(C(=O)C(F)(F)F)CCC2)cc1,7%,27*,75%,-8%,48*,9%
CN(C)/C=C/C(=O)c1ccccc1,-4%,41*,15%,-7%,63*,-18%
Cc1nc(CCNC(=O)CC2C(=O)NCCN2Cc2ccccc2)sc1C (stereo not drawn),?,1,20%,8%,14,-20%
Cc1ccc2nc3c(cc(C(=O)NCCN4CCOCC4)c(=N)n3CCCN3CCOCC3)c(=O)n2c1,?,-6,12µM*,6%,-5,8%
COCCn1c(/C=C/c2ccccc2)nc2ccccc21,3%,33*,31%,-6%,68*,-29%
Cc1oc2c(CN3CCCCC3)c(O)ccc2c(=O)c1-c1ccc(Cl)cc1,?,-2,1.7µM*,3%,-8,-1%
CC1CCCN(c2ccc(C(=O)Nc3ccc4c(c3)OCO4)cc2[N+](=O)[O-])C1 (stereo not drawn),?,17*,?,28%,-41,-10%
Cc1cc2oc(=O)cc(CN3CCN(S(=O)(=O)c4cccs4)CC3)c2cc1C,7.4µM*,-3,?,7%,-2,0%
Cc1c(CCOC(=O)c2ccccc2)sc[n+]1Cc1ccccc1,-7%,1,5.2µM*,-6%,-4,-2%
CCCC(C(=O)NC1CCCC1)N(Cc1ccccc1)C(=O)c1snc(C(N)=O)c1N (stereo not drawn),32%,-3,?,-12%,2,14%
CCOc1ccccc1NC(=O)CCCN1C(=S)NC(C)(C)CC1C (stereo not drawn),346%,-2,-19%,-7%,16,-7%
CN(c1ccccc1)S(=O)(=O)c1cccc(C(=O)Nc2cccc(C(=O)NC3CC3)c2)c1,6.6µM*,/,5.2µM*,/,/,/
Oc1cccc(/C=N/NC(=S)Nc2cccnc2)c1O,?,30*,0.083µM*,?,45*,-12%
CCOC(=O)N1CCN(S(=O)(=O)N2CCCC(C(=O)NCc3ccc(F)cc3)C2)CC1 (stereo not drawn),?,-2,-1%,?,-4,-3%
COc1ccc(C(CCNCc2ccc(F)cc2)c2ccc(F)cc2)cc1 (stereo not drawn),?,-8,4.7µM*,-18%,-26,8%
CCn1c(/C=C/c2cc(Br)ccc2O)nc2ccccc2c1=O,-3%,-2,0.93µM*,9%,-8,-2%
N#Cc1sc2nc(-c3cccs3)cc(-c3ccc(Cl)cc3)c2c1N,?,2,?,5%,21,1%
CCC(CC)C(=O)Nc1nc(-c2ccc3c(c2)CCN3C(=O)C2CC2)c(C)s1,?,-5,/,14%,-6,-4%
N=c1c(C(=O)NCc2ccc3c(c2)OCO3)cc2c(=O)n3ccccc3nc2n1Cc1cccnc1,3%,-2,10µM*,4%,-4,-2%
O=C(CCC(=O)N1CCOc2ccccc21)Nc1cc(F)ccc1F,?,-2,2%,-13%,-2,1%
SMILES,Pf growth 96h,Cycloheximide cs,Pf growth 48h,NS1 function inh,Shiga inhibitor,Giardia FBPA inh
O=C(NC1CCOc2ccccc21)c1ccccn1 (stereo not drawn),4%,-3,2%,-2%,-11,4%
O=C(CCN1CCOCC1)NCC(=O)Nc1ccc(Br)cc1C(=O)c1ccccc1,13µM*,-1,11%,-1%,-17,7%
CC(C)CCNC(=O)NC(=O)COC(=O)c1cc(S(=O)(=O)N2CCOCC2)ccc1N1CCCCC1,/,3,9.3µM*,-3%,-10,-6%
COc1cc(-c2nc3c[n+](CC(=O)c4ccccc4)ccc3n2C)cc(OC)c1OC,-13%,-1,7.4µM*,7%,8,5%
CN(C)/C=C/C(=O)c1ccc(Oc2ccccc2)cc1,41%,34*,31%,-48%,83*,-7%
Cc1cccc(C)c1OCC(=O)OC/C(O)=C(\C#N)c1nc2ccccc2[nH]1,14%,-1,35%,18%,-7,-15%
CCN1CCCC1CNC(=O)CN(C)S(=O)(=O)c1ccc(Cl)cc1 (stereo not drawn),2%,-6,7%,14%,-1,-25%
Cc1cc(C(=O)NCCc2ccc(S(N)(=O)=O)cc2)c(C)o1,1%,-6,18%,-4%,-16,4%
Cc1ccc(Oc2cnc3ccccc3n2)cc1,122%,58*,72%,1%,103*,-2%
Cc1cccc(C(=O)c2c(N)sc3c2CCC(C)C3)c1 (stereo not drawn),?,59*,28%,6%,126*,-13%
O=C(NCc1ccccn1)C1(C(F)(F)F)C/C(=C\Cc2ccccc2)CCCO1 (stereo not drawn),/,17,/,/,2,?
CC1CCc2sc(C(=O)NNC(=S)NC3CC3)cc2C1 (stereo not drawn),20%,21*,51%,2%,24,/
CC[C@@H](c1ccccc1)n1c(=O)n2n(c1=O)[C@H]1[C@H](O)[C@H]3O[C@@H]3/C(=N/OC[C@@H](O)COCc3ccco3)[C@@H]1CC2,/,/,/,/,/,2%[12.9 µM]
CCN1CCN(c2cc(C)c3cc(NC(=O)CCC(=O)Nc4ccc(OC)c(OC)c4)ccc3n2)CC1,-29%,2,?,2%,-3,3%
O=C(CCn1nc(-c2ccc(Cl)cc2)ccc1=O)NCc1cccnc1,4%,21,1.2µM*,-3%,-13,-1%
CSc1nsc(SCC(=O)Nc2ccc(NC(C)=O)cc2)n1,-18%,-4,91%,-1%,38,9%
O=C(Nc1cccc(O)c1)c1cc(-c2ccc3c(c2)OCO3)on1,?,3,-23%,-22%,-2,3%
O=c1c(CCc2ccccc2)nc2cnc(N3CCOCC3)nc2n1CCc1ccccc1,/,/,/,/,/,9%
Cc1ccc2nc(-c3ccccc3)cc(C(=O)NCCCn3ccnc3)c2c1,?,-1,13µM*,-25%,-3,3%
COc1ccccc1C(=O)N/N=C/C(C)=C/c1ccccc1,-6%,19*,15%,-35%,113,3%
CCC(=O)Nc1cc(C(=O)OCC(=O)c2ccccc2Cl)ccc1C,34%,45*,84%,11%,106*,/
Cc1noc(C)c1COc1ccccc1C(=O)NNC(=O)c1ccccc1,14%,/,0%,/,/,/
CCCCC[C@H](O)/C=C/C=C\C/C=C\CCCCCCC(=O)O,/,/,/,/,/,-3%
O=C(NNC(=O)c1ccccc1Br)c1ccccc1Cl,?,19*,15%,/,23,3%
